Source: PubChem BioAssay
Shown are actives, neighbours in structure and some others; about 3% of the full set was active somewhere.
sdo1 growth: sdo1-depleted yeast growth rescue. S. cerevisiae sdo1-depleted JHY4D growth rescue, OD600 30 h; active compounds read high; pdr5 snq2 efflux-pump mutant strain. hit rate 0.21% among 140,000. z-score at 10 µM;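 active = z-score above 3 at both the 24 hr and the 30 hr optical density reads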;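 also: z-score against mean and SD of all compound wells on the same plate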
ROMK primary: modulators of human ROMK potassium channel | hit rate 2% among 130,000 | B-score at 10 µM | Tet-inducible ROMK, thallium flux fluorescence; actives lie on both sides;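 active = signal ratio slope over the read window, or its plate-corrected B-score, at least 3 SD from the plate mean, either direction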;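 also: B-score of the F/F0 ratio slope over 7 to 12 s after thallium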
Target sequence (P48048 whole entry, looked up): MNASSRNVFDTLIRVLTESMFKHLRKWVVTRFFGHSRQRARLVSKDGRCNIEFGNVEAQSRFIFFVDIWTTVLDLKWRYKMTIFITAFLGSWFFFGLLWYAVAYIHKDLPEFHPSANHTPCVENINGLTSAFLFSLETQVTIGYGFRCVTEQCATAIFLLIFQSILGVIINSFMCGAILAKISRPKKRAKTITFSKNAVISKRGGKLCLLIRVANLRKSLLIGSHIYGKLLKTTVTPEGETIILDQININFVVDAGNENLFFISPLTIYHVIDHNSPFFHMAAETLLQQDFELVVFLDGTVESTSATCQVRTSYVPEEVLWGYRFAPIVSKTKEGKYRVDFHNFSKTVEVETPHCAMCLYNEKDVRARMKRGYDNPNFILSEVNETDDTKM
INS promoter inh: TRM-6 insulin promoter activity inhibition | hit rate 0.9% among 130,000 | AID 1273 | TRM-6 cells (human fetal islet line), insulin promoter-eGFP reporter, imaging; reporter expression induced with tamoxifen | inhibition, % at 2 µM;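 active = inhibition above the mean plus 3 SD, with well images judged a real hit on visual review, cut at about 60% in these data, passing the limit was not always enough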
Measles CPE: protection of cells from measles virus | Measles virus-infected cells, CPE protection, absorbance | hit rate 1.5% among 140,000 | protection (pct of control), % at 4 µM; in the data active = protection mostly above about 24%, no sharp cut-off; inactive = mostly below about 26%
Active calls of the source: *; x = not tested or not shown; [ ] = remark or other dose.

SMILES	sdo1 growth	ROMK primary	INS promoter inh	Measles CPE
COc1cc(NS(=O)(=O)c2ccc(N/C=C\C(=O)c3ccc(F)cc3)cc2)nc(OC)n1	-1	1.42	37.8	9.9
Cc1ccc(OCCCCNC2CCCCC2)c(C)c1	x	-0.707	-30.0	x
O=C(COc1ccccc1)n1nc(-c2ccc(Cl)cc2)nc1NCc1ccco1	0.33	x	-18.4	39.9*
O=C(Nc1ccccn1)C(F)(F)C(F)(F)C(F)(F)C(F)(F)C(=O)Nc1ccccn1	0.71	-0.213	-13.5	9.9
Cc1nc(Nc2ccccc2)sc1-c1ccccc1	-1.61	0.994	52.9	3.9
COc1cccc(OCC(O)CN(CCO)Cc2ccccc2)c1 (configuration not stated)	0.29	x	-32.3	32.2*
Cc1cc(C)nc(NC2=NCCN2C(=S)Nc2c(C)cccc2C)n1	x	-0.298	x	x
CCC(=O)Nc1cccc(C(=O)/C=C/c2cc(Br)ccc2OC)c1	-2.18	-0.765	94.3*	4.6
O=C(O)CC1S/C(=N\N=C2CCCCCCC2)N(c2ccccc2)C1=O (configuration not stated)	x	0.694	x	x
Cc1cccc(C(CC(=O)NCc2ccco2)c2ccccc2)c1O (configuration not stated)	x	1.03	-30.2	x
CCOC(=O)c1c(C)[nH]c(C(=O)C(C)OC(=O)c2cccc(OCc3c(C)noc3C)c2)c1C (configuration not stated)	-0.53	0.738	x	76.5*
CCc1cc2c(NCC3CCCO3)nc(C)nc2s1 (configuration not stated)	0.02	-0.656	-462.5	11.0
O=C(COc1ccc(Cl)cc1)Nc1nnc(C2=COCCO2)o1	x	x	-69.2	x
CC(C)CN(C(=O)CN1CCN(c2ccc([N+](=O)[O-])cc2)CC1)c1c(N)n(CC(C)C)c(=O)[nH]c1=O	x	0.244	-27.3	x
CCOc1ccc(C(=S)N2CCCC2)cc1OC	-0.07	0.3	20.0	10.0
Cc1cc(S(=O)(=O)Nc2cc(C)c(O)c(C)c2)c(C)s1	0.05	-1.42	25.8	9.3
Cc1ccccc1NC1=NCC(c2ccc([N+](=O)[O-])cc2)S1 (configuration not stated)	x	-1.21	x	x
CNc1ccc(Br)cc(C(=O)/C=C/c2ccc3c(c2)OCO3)c1=O	-0.77	x	-25.0	53.8*
O=C(CSc1nc2cc(Cl)ccc2s1)N1CCN(C(=O)c2ccco2)CC1	0.21	-0.861	-60.5	61.3*
CCOC(=O)N/N=C(/C)c1ccc([N+](=O)[O-])o1	0.29	x	5.3	83.1*
Fc1cccc(F)c1CSc1nc2ccccc2[nH]1	-1.35	-1.89	75.3*	5.5
CCOC(=O)CCSc1nc(C)c2cc(C)ccc2n1	-0.45	-0.239	-96.7	8.3
O=C(CSc1nnc(Cc2ccccc2)o1)Nc1ccc2c(c1)OCO2	0.14	-0.426	10.7	20.0*
CCN(C(=O)c1cn(C)c(=O)c2cc(OC)c(OC)cc12)c1cc(C)ccc1C	0.75	x	x	5.9
CCOC(=O)N1CCN(C(=O)c2ccc(OC)c(S(=O)(=O)N3CCOCC3)c2)CC1	x	-0.0139	77.8*	x
SMILES	sdo1 growth	ROMK primary	INS promoter inh	Measles CPE
Cc1cccc(-n2ccnc2SCC(=O)N2CCCc3ccccc32)c1C	-0.24	x	x	11.4
COc1ccc(N2C(=O)CC(N3CCC(O)(c4ccc(Cl)cc4)CC3)C2=O)cc1 (configuration not stated)	0.3	-0.138	26.8	26.2*
C=CCN(c1ccccc1)S(=O)(=O)c1ccc(Cl)c(C(=O)OCC(=O)N(C)C2CCS(=O)(=O)C2)c1 (configuration not stated)	x	0.634	-61.1	x
CC(C)N(C(=O)C[n+]1ccsc1N)c1ccccc1	x	0.645	x	x
O=C(COc1ccccc1/C=C1\SC(=O)NC1=O)Nc1ccccc1	x	-3.23*	81.8*	x
On1nnc2cc(C(F)(F)F)ccc21	x	0.872	x	x
CSc1ccc(S(=O)(=O)NCCCOC(C)C)cc1	x	0.639	x	x
CCCCCCN(C(=O)CCl)c1ccccc1	x	-1.38	x	x
Cc1nc(=O)cc(-c2ccccc2)n1-c1ccccc1	1.94	x	37.5	36.3*
COCCNC(=O)C1CC(=O)N(c2ccc(C)cc2)C1 (configuration not stated)	0.82	x	x	5.7
COc1cccc2c1OCC/C2=N\NC(=O)C(C)Oc1ccc([N+](=O)[O-])cc1 (configuration not stated)	x	-0.853	x	x
Cn1c(-c2cccc(OCc3ccccc3)c2)nc2c1c(=O)[nH]c(=O)n2Cc1ccccc1	-0.92	-0.713	-1.8	0.6
CCCC(=O)NCCc1cc2cc(C)c(C)cc2[nH]c1=O	0.87	x	85.7*	7.4
CC1CCCC(C)N1/N=C/C=C/c1ccccc1[N+](=O)[O-] (configuration not stated)	x	-1.1	x	x
O=C(CN1CCCCC1)Nc1ccccc1	0.87	0.116	x	30.3*
Cc1ccc(NC(=O)CCC(=O)NNC(=S)Nc2ccccc2)c(C)c1	x	x	57.1	x
O=C(O)c1ccc(-c2ncc[nH]2)cc1	x	0.771	80.0*	x
COc1ccc(C2=NC(c3ccccc3)CO2)cc1 (configuration not stated)	-0.2	-1.2	15.0	14.4
Cc1cc(Cl)ccc1OCC(=O)NCc1ccncc1	1.17	x	5.7	47.9*
C=CCn1c(SCC(=O)N2CCN(c3ccccc3)CC2)nnc1-c1ccco1	-0.68	x	76.9*	0.2
CCc1ccc2oc(=O)cc(CN(C)Cc3ccccc3)c2c1	-1.56	-3.13*	8.3	14.2
CCCCCCn1c(CN2CCN(CCO)CC2)nc2c1c(=O)n(C)c(=O)n2C	1.36	x	100.0*	8.3
Cc1cccc(NC(=O)C2C3C=CC(C4CC34)C2C(=O)O)c1 (configuration not stated)	0.54	x	36.0	48.5*
Cc1ccc(Cl)c(OCC(=O)OCC(=O)NC2CCCc3ccccc32)c1 (configuration not stated)	0.18	x	x	17.5
Cc1ccc(NCc2ccc(O)c3ncccc23)cc1C	x	x	78.6*	x
SMILES	sdo1 growth	ROMK primary	INS promoter inh	Measles CPE
CC(C)Cn1cnc2c(c1=O)c1nc3ccccc3nc1n2Cc1ccc2c(c1)OCO2	-0.92	1.12	-7.4	57.6*
c1ccc(NCc2nc(-c3ccccc3)no2)cc1	-0.62	x	80.0*	18.8
O=C(Nc1ccccc1SCC1CSc2nc3ccccc3c(=O)n21)c1cccc(Cl)c1 (configuration not stated)	0.39	x	-83.3	35.9*
CCc1cc(C=C(Cl)Cl)oc(=O)c1C	0.48	x	20.0	56.2*
O=c1c2ccccc2nc2n1C(CSc1ccccc1)CS2 (configuration not stated)	x	-1.09	-40.0	x
CC1=CCC[C@@H]2[C@@](C)(CC/C(C)=C/C(=O)O)[C@H](C)CC[C@@]12C	-0.73	2.09	14.3	4.1
CN(C)c1ccc(C(=O)c2ccccc2)cc1	0.58	x	40.0	44.5*
O=C(N/N=C\CCc1ccccc1)c1ccco1	0.84	x	-33.3	57.1*
O=C(CSc1nnc2ccccn12)Nc1nsc(-c2ccccc2)n1	-0.41	0.349	36.0	27.0*
Cc1nc(SCC(=O)Nc2c(C)nn(C)c2C)c2cnn(-c3ccccc3)c2n1	0.49	x	-22.9	48.1*
N#CC1(NC(=O)CN2CCc3ccccc3C2)CCCC1	x	1.1	x	x
CCOc1ccc(-n2ccnc2SCC(=O)Nc2nnc(CC)s2)cc1	-0.75	x	81.8*	15.2
CN(c1ccccc1)S(=O)(=O)c1ccc(C(=O)Nc2nnc(C3CC3)o2)cc1	x	0.0836	0.0	x
Nc1ncc(Br)cc1N=Cc1ccccc1	0.68	x	75.8*	17.1
